# Experimental data reported in PubChem BioAssay (NCI).
# This is part of a sample that, as a whole, favours compounds with a hit. Of some 83,000 tested, about 20% had one in any assay.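 Interpretation: 100, growth as untreated; towards 0, rising growth inhibition; 0, no net growth; 0 to -100, cell death. Compounds scoring below 10 were considered active.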 Values without a mark were called inactive. Active and inactive are the calls of the source.
# Test system: HS 578T breast
# Experiment: NCI-60 one-dose screen, 48 h (100 = growth as untreated, 0 = no growth, -100 = all killed)
# Conditions: 10 µM unless noted
row,Structure (SMILES),growth
1,CCOC(=O)c1cnn(-c2nc(-c3ccc(F)cc3)c(C#N)c(N3CCOCC3)n2)c1N,103%
2,Cc1c(O)c(=O)ccn1-c1nc2ccccc2s1,95%
3,Nc1ccc(C2=NN(C(=O)c3cc(-c4ccc(Cl)cc4)nc4ccccc34)C(c3ccc(Cl)cc3)C2)cc1 (centres undefined),41.8%
4,COc1ccc2nc(-c3ccc(OC)c(OC)c3)cc(-c3nnc(SCC(=O)Nc4ccc(C(C)=O)cc4)o3)c2c1,97.3%
5,CNCc1cccc2c1OCCOCCOCCN(CCN1CCOCC1)S(=O)(=O)c1ccc(cc1)-c1cnc(N)c(n1)C(=O)N2,47.5%
6,COc1cc(C2=NN(C(C)=O)C(c3cccc(Nc4ccnc5cc(C(F)(F)F)ccc45)c3)C2)cc(OC)c1OC (centres undefined),76.6%
7,CC(C)CSc1nc(Nc2ccccc2)c(C#N)c(-c2ccc(F)cc2)n1,14.6%
8,CNc1cccc2c1C(=O)c1cccc(N)c1C2=O,19.4%
9,NC(=O)c1ccc(C2C3=C(CCCC3=O)OC3=C2C(=O)c2ccccc2C3=O)cc1 (centres undefined),67.1%
10,C=CCn1c(SCC(=O)Nc2ccc(C(=O)/C=C/c3ccc(Cl)cc3)cc2)nnc1-c1cc(OC)c(OC)c(OC)c1,87.8%
11,C=C1C(=O)O[C@H]2[C@H]1CC/C(C=Nc1c(N)cc(F)cc1Br)=C\CC[C@@]1(C)O[C@@H]21,90.2%
12,COc1cc(-c2csc(NC(=O)Nc3ccc(Cl)cc3)n2)cc(OC)c1OC,58.9%
13,COc1ccc(C(=O)c2cc(OC)c(C)c(OC)c2)cc1OC(=O)CCl,40.5%
14,Nc1c(C(=O)Nc2cccc3ccccc23)sc2nc3c(cc12)COCC3,35.8%
15,CN(C)C(CNc1oc(-c2cccc3ccccc23)nc1C#N)c1ccco1 (centres undefined),89.6%
16,Cc1cnc(-c2ccc(-c3ccc(NC(=O)Nc4c(F)cc(F)cc4F)cc3F)c3c2C(=O)NC3)[nH]1,-5.61% (active)
17,COc1ccc(-c2cc(C(=O)N3N=C(c4ccc(N)cc4)CC3c3ccc(OC)cc3)c3cc(OC)ccc3n2)cc1 (centres undefined),45.9%

row,Structure (SMILES),growth
1,COc1cc([C@H](C)c2ccc3ccccc3c2)cc(OC)c1OC,30.2%
2,O=c1nc(-c2ccccc2)c2cc(-c3ccc(N4CCCC4)nc3)ccc2[nH]1,67.8%
3,Cc1cccc2nc3c(n12)C(=O)C(=O)c1ccccc1-3,75.2%
4,CC(=O)Nc1c(C(=O)Nc2ccccc2)sc2nc3c(cc12)C(OC(C)=O)CCC3 (centres undefined),102%
5,CCN1CCN(c2ccc(NC(=O)Nc3nc4ccc(-c5ccccc5OC)cc4s3)cc2)CC1,-23.2% (active)
6,Cc1cc(Cl)cc(CN(Cc2ccccc2)Cc2c(O)ccc3ccccc23)c1O,102%
7,COC1=CC=CC2(OC)C3(O)CCCc4cccc(c43)N3C(=O)COC132 (centres undefined),93.7%
8,C=C1C(=O)O[C@H]2[C@H]1CC/C(COC(=O)N1CCC[C@H]1C(=O)Nc1ccc(OC)c(C(N)=O)c1O)=C\CC[C@@]1(C)O[C@@H]21,71.8%
9,Cc1cc(C)nc(NS(=O)(=O)c2ccc(Nc3ccc4c5c(n(CCCN(C)C)c(=O)c4c3)-c3ccccc3C5=O)cc2)n1,93.2%
10,COc1cc(NC(=O)c2cc(O)c(C/C=C(\C)CCC=C(C)C)c(O)c2)cc2c1O[C@]1(C)CC[C@@H](O)C(C)(C)[C@H]1C2,18.4%
11,CCCCCCN1C(=O)CN=C1Nc1ccc2cc3ccc(NC4=NCC(=O)N4CCCCCC)cc3nc2c1,56.6%
12,Nc1ccc(C2=NN(C(=O)c3cc(-c4ccc(Cl)cc4)nc4ccccc34)C(c3ccccc3)C2)cc1 (centres undefined),29.4%
13,CN(CCC#N)C(=O)Nc1ccccc1,105%
14,C=C(C)[C@@H]1CC[C@]2(C(=O)OCCCC[P+](c3ccccc3)(c3ccccc3)c3ccccc3)CC[C@]3(C)[C@H](CC[C@@H]4[C@@]5(C)CC[C@H](OC(=O)C(Cl)Cl)C(C)(C)[C@@H]5CC[C@]43C)[C@@H]12,-0.621% (active)
15,CSc1cccc(NC(=O)Nc2nc3c(C)cccc3s2)c1,87.7%
16,O=C(O)c1cn(C2CC2)c2cc(N3CCN(Cc4nnc(Nc5ccccc5)o4)CC3)c(F)cc2c1=O,98%
17,O=C1CS/C(=N/c2nnc(-c3ccc(O)cc3)s2)N1,95.4%
